Over roughly 13,000 compounds, “IFI” has its median near 4; the highest 2% begin near 17. This is one part of a sample in which the highest values are shown more often than they occur.

The nature of the assay: GSK_TCMDC: Inhibition Frequency Index (IFI). The number of non-kinase HTS assays where a compound showed > 50 % inhibition, expressed as a percentage of the number of such assays in which the compound was tested. Type of assay: functional.
`C#CCNCc1ccc(-c2ccc(-c3nc4cc(C(F)(F)F)ccc4[nH]3)s2)cc1`: the IFI was determined as 8.82%. Then `O=C(c1cc(-c2cccs2)n[nH]1)N1CCN(S(=O)(=O)c2ccc(Br)cc2)CC1`, with 0%; and `Cc1cccc2nc(-c3cccc(-c4cccc(NC(=O)Cc5c[nH]cn5)c4)c3)[nH]c12`, with 4.63%; and `O=C(Nc1ccc(Br)cc1)c1cc(Br)ccc1NS(=O)(=O)c1cc(C(F)(F)F)cc(C(F)(F)F)c1`, with 19.9%.

Take `N#Cc1ccc(CN2CCCN(Cc3cccc(NC(=O)c4ccc(-c5ccccc5)cc4)c3)CC2)cc1`: the IFI worked out at 8.28%. As for `N#Cc1ccc(N2CCN(Cc3ccc(-c4ccc(-c5nc6cc(C(F)(F)F)ccc6[nH]5)cc4)cc3)CC2)nc1`, the figure is 3.96%; as for `Cc1cnc(C(=O)Nc2ccc3c(c2)CCCN(Cc2c[nH]c4cnccc24)C3)cn1`, 0%; as for `COc1cccc(-c2ccc(NC(=O)C3CCCN(Cc4cccc(OC)c4O)C3)cc2)c1` (stereo not given), 4.35%. Then `CC(C)c1ccc(CN2CCC(NC(=O)c3ccc(-c4cccc(Cl)c4)s3)CC2)cc1`, with 12.1%; and `COc1ccc(Nc2nccc(NCC(O)c3cccc(C(F)(F)F)c3)n2)cc1` (stereo not given), with 15.3%; and `Cc1ccc2nc(N/C(N)=N/C(=O)NC3CCCCC3)nc(C)c2c1`, with 3.42%.

In the case of `O=C(NCCCCN1CCC(c2ccc(-c3ccco3)cc2)CC1)c1ccc(NC(=O)c2ccc(Cl)cc2)cc1`, the IFI came to 5.98%. Then `O=S(=O)(Nc1cccc(CCN2CCCCC2CCN2CCCC2)c1)c1ccc2ccccc2c1` (stereo not given), with 13.1%; and `CC(C)COc1ccc(Cl)cc1Cc1ccc(-c2nc3cc(CCN4CCCC4)ccc3[nH]2)o1`, with 22.2%; and `COc1ccc2c(OC)cccc2c1CNCCCCCCNCc1c(OC)ccc2c(OC)cccc12`, with 13.7%.

On to `COc1c(C2CCN(CCN3CCC(CNC(=O)c4ccc(-c5ccc(C#N)cc5)cc4)CC3)CC2)ccc2c1CCCC2`, for which the IFI was 16.2%. Consider `Cc1cccc2nc(-c3ccc(-c4cccc(CNCCN5CCNCC5)c4)cc3)[nH]c12`, for which the IFI was 6.93%.

For `CCOC(=O)c1nc(-c2cccnc2)[nH]c1NC(=S)NCc1ccccc1`, the IFI stood at 3.15%. `CCCCCCC(N)c1ccc(OCCCOc2ccc(C(N)CCCCCC)cc2)cc1` (stereo not given) gave an IFI of 24.5%.

In turn, `Nc1c(I)cc(C(=O)Nc2ccc3nc4c(c(N)c3c2)CCCC4)cc1I` yielded an IFI of 22.8%.

In turn, `NS(=O)(=O)c1ccc(Nc2nccc(-c3c(-c4cccc(NC(=O)c5c(F)cccc5F)c4)nn4ccccc34)n2)cc1` showed an IFI of 7.96%. With `COc1ccc(CNCc2ccc(-c3ccc(-c4nc5cc(F)ccc5[nH]4)cc3)cc2)cc1`, the IFI was 13.1%.

In turn, `CCCCCCSc1nnc(COc2cccc3ccccc23)n1-c1ccc(OC)cc1` came in with an IFI of 5.43%. `Cc1cccc(Nc2nc(N[C@@H]3CCCNC3)nc3cc[nH]c(=O)c23)c1` gave an IFI of 16.7%. Then `CC(=O)c1ccc2nc[nH]c(=O)c2c1`, with 26.1%; and `O=C(/C=C/c1ccc(Cl)c(Cl)c1)N1CCN(C(=O)Nc2ccc(F)c(Cl)c2)CC1`, with 15.2%; and `CCN(CC)Cc1cccc(-c2cc3c(-c4ccc(C(=O)O)c(C(C)C)c4)ccnc3[nH]2)c1OC`, with 0%. Consider `Clc1cc(Br)ccc1-c1ccc(CNCC2CCNCC2)o1`, for which the IFI is 26.3%.

In turn, `CC(C)c1ccc(NC(=O)NCC2CCCN(CCCCCNC(=O)/C=C/c3ccc(Cl)c(Cl)c3)C2)cc1` (stereo not given) showed an IFI of 12.1%.

In the case of `CN(C)c1ccc(CN2CCC(NC(=O)c3ccc(-c4cccc(Cl)c4)s3)CC2)cc1`, the IFI was found to be 17.9%. For the molecule `O=c1[nH]ccc2nc(N[C@@H]3CCCNC3)nc(Nc3ccc(S(=O)(=O)N4CCOCC4)cc3)c12`, the IFI was 0%. Molecule `O=C(Nc1ccc(C(F)(F)F)cc1)c1cc(Br)cnc1NCCCn1ccnc1` had an IFI of 1.67%. Then `Cc1ccc(-c2nn3c(O)c4c(nc3c2C)CCCC4)cc1`, with 0.88%. As for `CN(C)c1ccc(-c2ccc(C(=O)NC3CCN(Cc4cccc(C(F)(F)F)c4)CC3)s2)cc1`, the figure is 11.1%; as for `Cc1cc(NCCC(=O)NCCc2ccccc2)nc(NCCc2ccc(F)cc2)n1`, 4.55%; as for `COc1ccc(CCCCN2C(=O)C(c3ccccc3)(c3ccccc3)N=C2N)cc1`, 7.69%. As for `NS(=O)(=O)c1cccc(-c2ccc3ncc(N4CCOCC4)nc3c2)c1`, the figure is 3.7%; as for `O=C(/C=C/c1ccc(Cl)c(Cl)c1)NCCCCCCN1CCCN(C(=O)Nc2ccc(Cl)c(C(F)(F)F)c2)CC1`, 11.3%. Turning to `COC(=O)C(c1ccc(NC(=O)[C@H](CC(C)C)NC(=O)OC(C)(C)C)cc1)c1ccc(NC(=O)[C@H](CC(C)C)NC(=O)OC(C)(C)C)cc1`, the IFI was determined as 0%. As for `CCCCC(CC)CN1C(=O)C(c2ccccc2)(c2ccccc2)N=C1N` (stereo not given), the figure is 16.3%. Then `CN(C)CCCNCc1ccc(-c2ccc(F)c(Cl)c2)o1`, with 6.94%; and `CC1(C(=O)Nc2ccc([N+](=O)[O-])cc2O)CC2c3ccccc3C1c1ccccc12` (stereo not given), with 17.4%. As for `O=C(Nc1ccc(-c2cccc(-c3nc4cc(C(F)(F)F)ccc4[nH]3)c2)cc1)Nc1ccc(F)c(F)c1F`, the IFI was determined as 5.83%. `Cc1cccc(NC(=O)Nc2cccc(-c3ccc(-c4nc5cc(C(F)(F)F)ccc5[nH]4)cc3)c2)c1` gave an IFI of 6.45%. For the molecule `CCCCCCCNCc1c(O)ccc2c(CNCCCCCCC)c(O)ccc12`, the IFI is 13.6%. As for `CC(C)COc1ccc(Cl)cc1Cc1ccc(-c2nc3cc(CCN(C)C)ccc3[nH]2)o1`, the figure is 16%; as for `Cc1cnc(Nc2cccc(CCN3CCOCC3)c2)nc1NC(C)C`, 17.2%. For `CNc1nc(Nc2ccccc2C)nc2ccccc12`, the IFI is 2.21%. Then `Ic1cc(CNC2CCCCC2)ccc1OCc1cccc(COc2ccc(CNC3CCCCC3)cc2I)c1`, with 10.1%. As for `Oc1ccc2nc(NCCCc3ccccc3)nc(NCCc3ccccc3)c2c1`, the figure is 14.1%; as for `CC(C)Cc1cn(-c2nc(-c3nc4ccccc4[nH]3)cs2)c2cc(Cl)ccc12`, 1.18%; as for `CN1CCN(CCCN(Cc2ccc(-c3ccc(CNCCc4ccccc4)cc3)cc2)C(=O)c2cccs2)CC1`, 9.03%. Then `N=C1C=C(N)C(=O)c2ccccc21`, with 20.8%; and `CN(c1ccc(NC(=O)Nc2cccc(Cl)c2)cc1)c1ccnc(N)n1`, with 6.9%; and `Nc1nccc2ccc(-c3ccc(OCc4ccccc4)cc3)cc12`, with 19.1%.

The values are drawn from ChEMBL document CHEMBL1157539, “Thousands of chemical starting points for antimalarial lead identification” (Nature, 2010).
